Laboratory results taken from the supplement of paper PMC8728848.
This excerpt belongs to a sample that is enriched for the strongest signals.

Legend:
Assay in all cases: glycan array binding signal (z-score within array); higher = stronger binding
Details in all cases: glycan notation: IUPAC condensed, linker removed
Fuc(a1-2)Gal = target: Fuc(a1-2)Gal
Method in brief: (§1)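 Columns mapping to the same glycan were averaged after glycan names were converted to IUPAC-condensed notation. The data come from 3228 arrays in the Consortium for Functional Glycomics database, limited to those with an available protein sequence. Binding is reported as a within-array Z-score averaged across arrays of one protein sequence and across linkers.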

[1] = target: Fuc(a1-2)Gal(b1-3)GlcNAc(b1-2)Man(a1-3)[Fuc(a1-2)Gal(b1-3)GlcNAc(b1-2)Man(a1-6)]Man(b1-4)GlcNAc(b1-4)GlcNAc
Method in brief: as §1

[2] = target: Fuc(a1-2)Gal(b1-4)[Fuc(a1-3)]GlcNAc(b1-2)[Fuc(a1-2)Gal(b1-4)[Fuc(a1-3)]GlcNAc(b1-4)]Man(a1-3)[Fuc(a1-2)Gal(b1-4)[Fuc(a1-3)]GlcNAc(b1-2)Man(a1-6)]Man(b1-4)GlcNAc(b1-4)GlcNAc
Method in brief: as §1

[3] = target: Fuc(a1-2)[Gal(a1-3)]Gal(b1-3)GlcNAc(b1-2)Man(a1-3)[Fuc(a1-2)[Gal(a1-3)]Gal(b1-3)GlcNAc(b1-2)Man(a1-6)]Man(b1-4)GlcNAc(b1-4)GlcNAc
Method in brief: as §1

[4] = target: Fuc(a1-2)[Gal(a1-3)]Gal(b1-3)GlcNAc(b1-2)Man(a1-3)[Fuc(a1-2)[Gal(a1-3)]Gal(b1-3)GlcNAc(b1-2)Man(a1-6)]Man(b1-4)GlcNAc(b1-4)[Fuc(a1-6)]GlcNAc
Method in brief: as §1

[5] = target: Fuc(a1-2)[Gal(a1-3)]Gal(b1-3)GlcNAc(b1-3)GalNAc
Method in brief: as §1

[6] = target: Fuc(a1-2)[Gal(a1-3)]Gal(b1-4)GlcNAc
Method in brief: as §1

[7] = target: Fuc(a1-2)[Gal(a1-3)]Gal(b1-4)[Fuc(a1-3)]GlcNAc(b1-3)GalNAc
Method in brief: as §1

[8] = target: Fuc(a1-2)[GalNAc(a1-3)]Gal(b1-3)GalNAc(a1-3)[Fuc(a1-2)]Gal(b1-4)GlcNAc
Method in brief: as §1

[9] = target: Gal(a1-3)Gal(b1-4)GlcNAc(b1-2)Man
Method in brief: as §1

[10] = target: Gal(a1-3)[Gal(a1-4)]Gal(b1-4)GlcNAc
Method in brief: as §1

Gal(a1-6)Glc = target: Gal(a1-6)Glc
Method in brief: as §1

Gal(b1-3)GalNAc(b1-3)Gal = target: Gal(b1-3)GalNAc(b1-3)Gal
Method in brief: as §1

Gal(b1-3)GlcNAc = target: Gal(b1-3)GlcNAc
Method in brief: as §1

[11] = target: Gal(b1-3)[Fuc(a1-4)]GlcNAc(b1-3)Gal(b1-4)[Fuc(a1-3)]GlcNAc
Method in brief: as §1

[12] = target: Gal(b1-3)[Fuc(a1-4)]GlcNAc(b1-6)GalNAc
Method in brief: as §1

[13] = target: Gal(b1-3)[Neu5Ac(a2-6)]GlcNAc(b1-4)Gal(b1-4)Glc
Method in brief: as §1

Gal(b1-4)Glc = target: Gal(b1-4)Glc
Method in brief: as §1

[14] = target: Gal(b1-4)GlcNAc(b1-2)Man(a1-3)[Gal(b1-4)GlcNAc(b1-2)Man(a1-6)][Gal(b1-4)GlcNAc(b1-4)]Man(b1-4)GlcNAc(b1-4)[Fuc(a1-6)]GlcNAc
Method in brief: as §1

[15] = target: Gal(b1-4)GlcNAc(b1-2)[Gal(b1-4)GlcNAc(b1-6)]Man(a1-6)[Gal(b1-4)GlcNAc(b1-2)Man(a1-3)]Man(b1-4)GlcNAc(b1-4)GlcNAc
Method in brief: as §1

[16] = target: Gal(b1-4)GlcNAc(b1-3)Gal(b1-4)Glc
Method in brief: as §1

[17] = target: Gal(b1-4)GlcNAc(b1-3)Gal(b1-4)GlcNAc(b1-3)Gal(b1-4)GlcNAc(b1-2)Man(a1-3)[Gal(b1-4)GlcNAc(b1-3)Gal(b1-4)GlcNAc(b1-3)Gal(b1-4)GlcNAc(b1-2)Man(a1-6)]Man(b1-4)GlcNAc(b1-4)[Fuc(a1-6)]GlcNAc
Method in brief: as §1

[18] = target: Gal(b1-4)GlcNAc(b1-3)Gal(b1-4)GlcNAc(b1-3)GalNAc
Method in brief: as §1

[19] = target: Gal(b1-4)GlcNAc(b1-3)GalNAc
Method in brief: as §1

Gal3S(b1-3)GalNAc = target: Gal3S(b1-3)GalNAc
Method in brief: as §1

Gal6S(b1-3)GlcNAc = target: Gal6S(b1-3)GlcNAc
Method in brief: as §1

[20] = target: GalNAc(b1-3)Gal(a1-6)Gal(b1-4)Glc
Method in brief: as §1

Glc(b1-4)Glc = target: Glc(b1-4)Glc
Method in brief: as §1

[21] = target: GlcNAc(b1-2)[GlcNAc(b1-4)]Man(a1-3)[GlcNAc(b1-4)][GlcNAc(b1-2)[GlcNAc(b1-6)]Man(a1-6)]Man(b1-4)GlcNAc(b1-4)GlcNAc
Method in brief: as §1

[22] = target: GlcNAc(b1-3)Gal(b1-4)GlcNAc(b1-3)Gal(b1-4)GlcNAc(b1-3)Gal(b1-4)GlcNAc(b1-3)Gal(b1-4)GlcNAc(b1-2)[GlcNAc(b1-3)Gal(b1-4)GlcNAc(b1-3)Gal(b1-4)GlcNAc(b1-3)Gal(b1-4)GlcNAc(b1-3)Gal(b1-4)GlcNAc(b1-6)]Man(a1-6)[GlcNAc(b1-3)Gal(b1-4)GlcNAc(b1-3)Gal(b1-4)GlcNAc(b1-3)Gal(b1-4)GlcNAc(b1-3)Gal(b1-4)GlcNAc(b1-2)Man(a1-3)]Man(b1-4)GlcNAc(b1-4)[Fuc(a1-6)]GlcNAc
Method in brief: as §1

[23] = target: GlcNAc(b1-3)Gal(b1-4)GlcNAc(b1-6)[GlcNAc(b1-3)]Gal(b1-4)GlcNAc
Method in brief: as §1

[24] = target: GlcNAc(b1-3)[GlcNAc(b1-4)][GlcNAc(b1-6)]GlcNAc
Method in brief: as §1

[25] = target: GlcNAc6S(b1-3)Gal(b1-4)GlcNAc
Method in brief: as §1

[26] = target: Man(a1-2)Man(a1-3)[Man(a1-2)Man(a1-6)]Man(a1-6)[Man(a1-2)Man(a1-2)Man(a1-3)]Man
Method in brief: as §1

[27] = target: Neu5Ac(a2-3)Gal(b1-3)GlcNAc(b1-6)GalNAc
Method in brief: as §1

[28] = target: Neu5Ac(a2-3)Gal(b1-3)[Fuc(a1-4)]GlcNAc(b1-3)Gal(b1-3)[Fuc(a1-4)]GlcNAc
Method in brief: as §1

[29] = target: Neu5Ac(a2-3)Gal(b1-3)[GlcNAc(b1-6)]GalNAc
Method in brief: as §1

[30] = target: Neu5Ac(a2-3)Gal(b1-4)GlcNAc(b1-2)Man
Method in brief: as §1

[31] = target: Neu5Ac(a2-3)Gal(b1-4)[Fuc(a1-3)]GlcNAc(b1-3)Gal
Method in brief: as §1

[32] = target: Neu5Ac(a2-3)[GalNAc(b1-4)]Gal(b1-4)GlcNAc(b1-3)GalNAc
Method in brief: as §1

[33] = target: Neu5Ac(a2-6)Gal(b1-4)GlcNAc(b1-2)Man
Method in brief: as §1

[34] = target: Neu5Ac(a2-6)Gal(b1-4)GlcNAc(b1-2)Man(a1-3)[Neu5Ac(a2-6)Gal(b1-4)GlcNAc(b1-2)Man(a1-6)]Man(b1-4)GlcNAc(b1-4)GlcNAc
Method in brief: as §1

[35] = target: Neu5Ac(a2-6)Gal(b1-4)GlcNAc(b1-2)Man(a1-6)[GlcNAc(b1-2)Man(a1-3)]Man(b1-4)GlcNAc(b1-4)GlcNAc
Method in brief: as §1

[36] = target: Neu5Ac(a2-6)Gal(b1-4)GlcNAc(b1-3)Gal(b1-4)GlcNAc(b1-3)Gal(b1-4)GlcNAc(b1-2)Man(a1-3)[Neu5Ac(a2-6)Gal(b1-4)GlcNAc(b1-3)Gal(b1-4)GlcNAc(b1-3)Gal(b1-4)GlcNAc(b1-2)Man(a1-6)]GalNAc
Method in brief: as §1

[37] = target: Neu5Ac(a2-6)Gal(b1-4)GlcNAc(b1-3)Gal(b1-4)GlcNAc(b1-3)[Neu5Ac(a2-6)Gal(b1-4)GlcNAc(b1-3)Gal(b1-4)GlcNAc(b1-6)]GalNAc
Method in brief: as §1

[38] = target: Neu5Ac(a2-6)Gal(b1-4)GlcNAc(b1-6)GalNAc
Method in brief: as §1

Neu5Ac(a2-8)Neu5Ac = target: Neu5Ac(a2-8)Neu5Ac
Method in brief: as §1

[39] = target: Neu5Ac(a2-8)Neu5Ac(a2-8)Neu5Ac(a2-3)[GalNAc(b1-4)]Gal(b1-4)Glc
Method in brief: as §1

[40] = target: Neu5Gc(a2-3)Gal(b1-3)GlcNAc
Method in brief: as §1

[41] = target: Neu5Gc(a2-8)Neu5Gc(a2-3)Gal(b1-4)GlcNAc
Method in brief: as §1

B1: CcfD (Bacteroides fragilis), Q5L9G4 (protein)
chain: MKKQNSIYTLLIALLCFVSSCDYLGVSDQLAGGLQNTEQVFDNVSYTKRWYANVFAGIPDYSGINSVNVGAFKNPWTGMCDELVVGYGNSSKYNNSDRNAANMGFHRYGDCYKYIRQANIFLQKAHPIMTTGTQGDQLLEDELTQMKANVRFMRAFYHYLLFEQYGPIILVKDKIYNATEDQDVPRNTVDEVIEYIDSELTAVASELTQEPIFEDKDYRAWPTKGVALAVRAKLWLYAASPLLNGGYREALSVTNPDGTRLFPDYDAGKWEKALAACKDFIDYAEAGRYELYKEYKDDNGAVIDPDKSVYNLFQKYTHEIIWATANNDWGGMNGDAFDRRIAPRCEKNGLGSTGVTQELVDAFYMKDGFPVSATAYLPQSTLYQEEGYGTYKDQNDNFSKKYTNVTVSNRYLNREPRFYNTVFFNGRQWPVSCNQVLFYNGGNSGVQEGQATLTGYMLFKRFNRSVSLTNPGVASQFRPSIIFRLADFYLMYAEAANEVNPNDARVLKYLNLVRERAGLPDIETLNPAIRGNQELQRAAIQRERQIELATEGQRYFDVRRWMIADKNGEGRQNGYVHGMNVRGESNDKEDFNRIVEASQIVFNRKMYLYPMPDSEMRKTKNLVQNPGW
- glycan array binding signal (z-score) (Fuc(a1-2)Gal): 0.811
- glycan array binding signal (z-score) [1]: 5.05
- glycan array binding signal (z-score) [2]: 3.75
- glycan array binding signal (z-score) [3]: 2.68
- glycan array binding signal (z-score) [4]: 0.2
- glycan array binding signal (z-score) [5]: 0.095
- glycan array binding signal (z-score) [6]: 0.056
- glycan array binding signal (z-score) [7]: 0.64
- glycan array binding signal (z-score) [8]: 2.62
- glycan array binding signal (z-score) [9]: -0.588
- glycan array binding signal (z-score) [10]: -1.43
- glycan array binding signal (z-score) (Gal(a1-6)Glc): -0.384
- glycan array binding signal (z-score) (Gal(b1-3)GalNAc(b1-3)Gal): -0.456
- glycan array binding signal (z-score) (Gal(b1-3)GlcNAc): 0.42
- glycan array binding signal (z-score) [11]: 2.86
- glycan array binding signal (z-score) [12]: -0.036
- glycan array binding signal (z-score) [13]: 0.607
- glycan array binding signal (z-score) (Gal(b1-4)Glc): -0.056
- glycan array binding signal (z-score) [14]: 3.04
- glycan array binding signal (z-score) [15]: -0.896
- glycan array binding signal (z-score) [16]: 0.627
- glycan array binding signal (z-score) [17]: 1.57
- glycan array binding signal (z-score) [18]: 0.43
- glycan array binding signal (z-score) [19]: -0.998
- glycan array binding signal (z-score) (Gal3S(b1-3)GalNAc): 0.942
- glycan array binding signal (z-score) (Gal6S(b1-3)GlcNAc): 1.26
- glycan array binding signal (z-score) [20]: -0.64
- glycan array binding signal (z-score) (Glc(b1-4)Glc): 1.59
- glycan array binding signal (z-score) [21]: -0.548
- glycan array binding signal (z-score) [22]: 6.49
- glycan array binding signal (z-score) [23]: 0.069
- glycan array binding signal (z-score) [24]: 2.83
- glycan array binding signal (z-score) [25]: -0.516
- glycan array binding signal (z-score) [26]: 2.93
- glycan array binding signal (z-score) [27]: -0.64
- glycan array binding signal (z-score) [28]: -0.68
- glycan array binding signal (z-score) [29]: 0.22
- glycan array binding signal (z-score) [30]: -0.338
- glycan array binding signal (z-score) [31]: 0.036
- glycan array binding signal (z-score) [32]: 0.036
- glycan array binding signal (z-score) [33]: -0.522
- glycan array binding signal (z-score) [34]: 0.561
- glycan array binding signal (z-score) [35]: 4.06
- glycan array binding signal (z-score) [36]: 2.39
- glycan array binding signal (z-score) [37]: 2.75
- glycan array binding signal (z-score) [38]: -1.06
- glycan array binding signal (z-score) (Neu5Ac(a2-8)Neu5Ac): -0.378
- glycan array binding signal (z-score) [39]: -0.936
- glycan array binding signal (z-score) [40]: -0.456
- glycan array binding signal (z-score) [41]: -1.19
